Structures are written as SMILES. Screen size: about 360,000 compounds; about 25,000 (6.9%) were called active. Entries that show only a call come without a potency. Inconclusive results (about 9%) are left out. This is one part of a sample in which actives are shown more often than they occur. Calls follow the shape of the dose curve; as a rule, active = well fitted inhibition curve with a large enough effect; inconclusive = small, poorly fitted or top-dose-only effect; inactive = flat fitted curve, though single readings scatter.

This passage reports Potency and activity change, negative = inhibition results from PubChem BioAssay AID588342 (National Center for Advancing Translational Sciences (NCATS), 2011).
Potency is read from the fitted curve at half-maximal effect.

Chain of Luciferin 4-monooxygenase (Photinus pyralis) (P08659 whole entry, looked up): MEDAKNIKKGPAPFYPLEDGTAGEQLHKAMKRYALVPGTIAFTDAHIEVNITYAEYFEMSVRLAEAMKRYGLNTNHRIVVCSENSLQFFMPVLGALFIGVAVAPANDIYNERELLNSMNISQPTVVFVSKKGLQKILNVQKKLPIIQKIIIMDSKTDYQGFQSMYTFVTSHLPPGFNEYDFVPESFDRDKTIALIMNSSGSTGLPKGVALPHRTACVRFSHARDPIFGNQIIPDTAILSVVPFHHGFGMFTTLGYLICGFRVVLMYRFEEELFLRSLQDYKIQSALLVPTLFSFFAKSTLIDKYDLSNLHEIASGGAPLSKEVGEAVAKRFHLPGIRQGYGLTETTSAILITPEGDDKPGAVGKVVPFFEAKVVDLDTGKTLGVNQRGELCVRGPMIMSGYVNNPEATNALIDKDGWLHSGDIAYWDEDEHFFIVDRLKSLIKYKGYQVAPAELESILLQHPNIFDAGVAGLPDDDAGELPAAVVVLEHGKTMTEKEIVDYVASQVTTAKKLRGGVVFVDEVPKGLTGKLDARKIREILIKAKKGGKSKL

The assay deals with Luciferin 4-monooxygenase (Photinus pyralis) (UniProt P08659). Description: qHTS profiling assay for firefly luciferase inhibitor/activator using purifed enzyme and Km concentrations of substrates (counterscreen for miR-21 project). Also: nearly all actives have a fitted effect of over 55% in size. The settings on record: purified FLuc, luminescence inhibition; series mostly up to 57.5 µM. Summed up:
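Purified P. pyralis luciferase, 10 nM final, with Km-level 10 uM D-luciferin and 10 uM ATP in 50 mM Tris acetate pH 7.5, 10 mM Mg acetate, 0.01% Tween-20, 0.05% BSA; 6-point qHTS titration about 60 µM downward; luminescence read.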
Background: In qHTS, concentration-response curves come from the screen itself.
In the case of `Cc1ccc(-c2nnc(Nc3cccc(Br)c3)c3ccccc23)cc1S(=O)(=O)NCC1CCCO1` (stereo unspecified), the Potency entry was “inactive”.
Turning to `c1ccc(CN=C2Nc3ccccc3CS2)nc1`, the Potency was 12 µM (active).
Still for that read-out and setting: the entry for `COc1cc(/C=N/NC(=O)CCc2n[nH]c(=O)[nH]c2=O)ccc1O` is “inactive”; for `O=C(CSc1nc2ncccc2[nH]1)Nc1ccc2c(c1)OCCO2` it is 15.1 µM (active); for `Cc1cc(C(=O)Nc2ccc(C)c(S(=O)(=O)N3CCOCC3)c2)c2ccccc2n1` it is “inactive”.
In the case of `Cc1ccc(N/C=C/C(=O)c2ccccc2)cc1C`, the Potency is 0.151 µM (active).
The same measure, in the same setting: with `COc1ccc(Nc2ncnc3sc(-c4ccccc4)cc23)c(OC)c1` the figure was 19 µM (active); with `Cc1ccc2nc(C)c3c(c2c1)N(c1ccccc1)CC3`, “inactive”.
Still for that read-out and setting: the entry for `CCOC(=O)c1c(C)oc2ccc(N(C(=O)c3ccncc3)S(=O)(=O)c3ccc(CC)cc3)cc12` is “inactive”; for `CC(C)CC(=O)Nc1ccc(Cc2ccncc2)cc1` it is “inactive”; for `NC(=O)c1cc(-c2cccnc2)nc2ccc(Br)cc12` it is “inactive”.
`CC(C)c1ccc(S(=O)(=O)N2CCC3(CC2)OCCO3)cc1`: the Potency entry was “inactive”.
For the compound `COc1ccc(CCC(=O)NCCc2csc(-c3ccc(Cl)cc3)n2)cc1`, the Potency result is “inactive”.
As for `Cc1cc2c(c(=O)n1Cc1ccccc1)C1O[C@](CCCCN3C(=O)c4ccccc4C3=O)(Cc3ccccc31)O2`, the activity change, negative = inhibition was 4.34% [at 11.5 µM] (inactive).
For `CNC(=O)C(NC(=O)c1ccccc1)=C(C)C`, the Potency entry is “inactive”.
Same read-out and setting: the figure for `CC(=O)C1(C)N(O)C(C)(C)C(c2cccs2)=[N+]1[O-]` (stereo unspecified) is 0.301 µM (active).
On the same count and under the same terms, with `COc1cc(C(=O)OCC(=O)NC23CC4CC(CC(C4)C2)C3)cc(OC)c1OC` the entry was “inactive”.
With `CO/N=C/c1cn(-c2ccc(Cl)cc2)nn1`, the Potency entry was “inactive”.
Consider `CN(c1ccccc1)S(=O)(=O)c1cccc(NC(=O)Cc2c(F)cccc2Cl)c1`, for which the Potency entry is “inactive”.
The same measure, in the same setting: the figure for `CCc1noc(C)c1C(=O)Nc1nc(-c2ccccc2)cs1` is 19 µM (active); for `COc1ccc(-c2c(-c3cc(OC)cc(OC)c3)n(C)c3ccc(-c4ccn[nH]4)cc23)cc1` it is “inactive”.
Same read-out and setting: the entry for `COc1ccc(Oc2coc3cc(OC(=O)c4cncc(Br)c4)ccc3c2=O)cc1` is “inactive”; for `CN(Cc1ccccc1)C(=O)c1ccc(COc2ccccc2)cc1` it is “inactive”.
For the compound `CCOC(=O)N1CCC(NC(=O)c2cnn3ccccc23)CC1`, the Potency entry is “inactive”.
On the same count and under the same terms, with `COc1ccc(S(=O)(=O)N(C)CC(=O)Nc2ccc3c(c2)OCCO3)cc1OC` the entry was “inactive”; with `COc1ccc(-c2noc(-c3cccc(OC)c3OC)n2)cc1OC`, 2.39 µM (active); with `CNC(=O)c1sc(NCc2ccccc2OC)nc1C`, “inactive”.
For the compound `COc1ccc2c(c1)C(NS(=O)(=O)OCC(Cl)(Cl)Cl)CCC2` (stereo unspecified), the Potency result is “inactive”.
Same read-out and setting: the entry for `COc1ccc(CCNC(=O)c2nn(C)c3c2CSc2ccccc2-3)cc1OC` is “inactive”; for `Cc1ccc(-c2cn3c(n2)sc2cc(C(=O)NCc4cccs4)ccc23)c(C)c1` it is “inactive”.
Same read-out and setting: with `Cc1cccc(NC(=O)CN2CCN(C(=O)C3CCN(C(=O)/C=C/c4ccccc4)CC3)CC2)c1C` the entry was “inactive”.
On the same count and under the same terms, the entry for `COc1ccc(S(=O)(=O)n2nc(C)c(S(=O)(=O)N3CCCCCC3)c2C)cc1` is “inactive”; for `CC(=O)c1cccc(NC(=O)c2cc(C)nn2-c2ccccc2)c1` it is “inactive”.
`COc1ccc(Cn2ccc3nc(C)c(C(=O)Nc4ccc(C)c(F)c4)cc3c2=O)cc1`: the Potency entry is “inactive”.
Still for that read-out and setting: the entry for `COc1ccc(S(=O)(=O)N2CCSCC2)cc1` is “inactive”.
On the same count and under the same terms, with `Cn1c2ccccc2c(=O)c2c(=O)n(Cc3ccco3)c(COc3ccccc3)nc21` the entry was “inactive”; with `COc1ccc(-c2nnc(SCC(=O)Nc3ccccc3C)o2)cc1OC`, “inactive”.
Turning to `O=C(Nc1ccncc1)c1cc(-c2ccccn2)nc2ccc(Br)cc12`, the Potency entry is “inactive”.
Consider `CC(=O)Nc1ccc(NC(=O)[C@@H](NC(=O)c2cccc(C)c2)C(C)C)cc1`, for which the Potency entry was “inactive”.
Take `CC1CCCCC1NC(=O)COC(=O)Cc1ccc(Cl)cc1` (stereo unspecified): the Potency result was “inactive”.
`CCOc1ccc(NC(=O)N(CCC(C)C)C(C)c2ccco2)cc1` (stereo unspecified): the Potency entry was “inactive”.
`COc1cccc2cc(C(=O)N3CCN(C(=O)c4ccccc4)CC3)c(=O)oc12`: the Potency entry is “inactive”.
As to `O=[N+]([O-])c1ccc2nc(-c3ccccn3)[nH]c2c1`, the Potency is 12 µM (active).
The same measure, in the same setting: with `CC(=O)N1CCN(C(=O)Nc2cccc(C(F)(F)F)c2)CC1` the entry was “inactive”; with `O=C(N/N=C\c1cccc(Br)c1)c1ccccc1-n1cccc1`, “inactive”; with `OC(CNCCc1ccc(Cl)cc1Cl)COc1ccccc1` (stereo unspecified), “inactive”.
As to `O=C(/C=C/Nc1ccccc1)c1cnc(-c2ccccc2)s1`, the Potency entry is “inactive”.
Regarding `O=C(Nc1ccc2oc(-c3ccc4ccccc4c3)nc2c1)c1cccs1`, the Potency was 5.36 µM (active).
Same read-out and setting: with `N#Cc1c(N)nc2c3c(sc(=N)c2c1N)NC(=O)CC3c1ccccc1Cl` (stereo unspecified) the entry was “inactive”; with `COc1ccc(N2C(=O)c3cccc4cccc(c34)C2=O)nn1`, “inactive”.
Still for that read-out and setting: with `Nc1ccc(-c2nnc(-c3ccccc3)o2)cc1` the figure was 19 µM (active).
Consider `Cc1ccc(SCCSc2ncccn2)cc1`, for which the Potency was 1.69 µM (active).
As for `O=S(=O)(NC1CCN(S(=O)(=O)c2ccc3c(c2)OCCO3)CC1)c1c(F)cccc1F`, the Potency entry is “inactive”.
Regarding `Cc1ccc2nc(-c3ccccc3)cc(C(=O)O)c2c1`, the Potency is 12 µM (active).
For the compound `Cc1cccc(NC(=O)c2ccc3ccccc3n2)n1`, the Potency was 6.01 µM (active).
Same read-out and setting: with `Cc1ccc(C)c(S(=O)(=O)c2nnn3c2nc(N2CCOCC2)c2sccc23)c1` the entry was “inactive”; with `Fc1ccc(CSc2nc(NCc3ccccc3)c3ccccc3n2)cc1`, “inactive”.
Same read-out and setting: the figure for `Cc1nnc(SCc2ccc(C(=O)c3ccc(Cl)cc3)o2)n1-c1ccccc1` is 15.1 µM (active); for `O=C(NCc1ccncc1)NC12CC3CC(CC(C3)C1)C2` it is “inactive”.
On the same count and under the same terms, the entry for `CC(C)[C@H](NC(=O)N1CCn2c1nc1ccccc12)C(=O)NCCc1ccccc1` is “inactive”; for `CCN(CC)S(=O)(=O)c1ccc2c(c1)N(CC(=O)NCC(C)c1ccccc1)C(=O)CO2` (stereo unspecified) it is “inactive”; for `Cc1ccc(Cl)cc1N1CCN(S(=O)(=O)c2cc3[nH]c(=O)c(=O)[nH]c3cc2C)CC1` it is “inactive”.
Take `O=C(NCCc1csc(-c2ccc(C(F)(F)F)cc2)n1)C(=O)Nc1ccc(F)c(Cl)c1`: the Potency result was “inactive”.
As for `CCCCc1ccc(NC(=O)CN2C(=O)NC(Cc3ccccc3)C2=O)cc1` (stereo unspecified), the Potency result is “inactive”.
For the compound `O=C(Nc1ncc([N+](=O)[O-])s1)C1COc2ccccc2O1` (stereo unspecified), the Potency is 21.3 µM (active).
Same read-out and setting: the entry for `COc1ccc(CC(=O)Nc2ccc(C(=O)NC(C)(C)C)cc2)cc1` is “inactive”; for `CC(=O)c1ccc(OCCCC(=O)Nc2ccc(C)c(S(=O)(=O)N3CCOCC3)c2)cc1` it is “inactive”; for `Cc1nc(-c2ccc(F)cc2)c(CC(=O)N(C)CC(=O)Nc2c(C)cccc2C)s1` it is “inactive”.
With `COc1ccccc1CNC(=O)c1ccc(-n2c(C)cc3c2CCCC3)cc1`, the Potency result is “inactive”.
For `CCN(CC(=O)Nc1ccccc1C(=O)NC1CC1)Cc1cccs1`, the Potency entry is “inactive”.
Same read-out and setting: with `Cn1c(SCC(=O)N/N=C/c2ccc(O)c(O)c2)nc2ccccc21` the entry was “inactive”; with `Cc1ccc(OCC(=O)Nc2ccc(N3CCN(C(=O)c4ccco4)CC3)cc2)c(C)c1`, “inactive”.
Turning to `O=C(Nc1ccccc1)Nc1nnc(COc2ccccc2F)s1`, the Potency result is “inactive”.
Still for that read-out and setting: the entry for `CC(=O)c1ccc(NC(=O)Cn2c(=O)oc3ccccc32)cc1` is “inactive”.
For `Cc1ccc(C(=O)CSc2nc(-c3ccccc3)nc3c2CCCC3)c(C)c1`, the Potency entry is “inactive”.
Same read-out and setting: with `COc1ccc(NC(=O)c2cn(-c3ccccc3)nc2SC)cc1` the figure was 15.1 µM (active); with `O=C(NCCc1ccccn1)c1cccnc1Oc1ccc(Cl)cc1`, “inactive”; with `O=C(NC(=S)Nc1cccc(-c2ccc(CO)o2)c1)c1cccs1`, 19 µM (active).
As for `CCC(C)N(C)C1CCN(C(=S)Nc2ccc(OC)cc2)CC1` (stereo unspecified), the Potency entry is “inactive”.
Take `O=C(CC1C(=O)N(c2ccccc2)C(=O)N1CCc1cccs1)Nc1ccc(F)cc1` (stereo unspecified): the Potency entry is “inactive”.
Regarding `CC(=O)Nc1ccc(C(=O)Nc2nc(-c3cc(C)n(Cc4ccccc4)c3C)cs2)cc1`, the Potency entry was “inactive”.
Still for that read-out and setting: with `CCCCSc1nc2ccccc2[nH]1` the figure was 16.9 µM (active); with `CCC(CC)C(=O)N1CCc2cc(OC)c(OC)cc2C1COc1ccc(F)cc1` (stereo unspecified), “inactive”.
Consider `COc1ccccc1Nc1c2c(nc3ccc(NC(=O)/C=C/c4cc(OC)c(OC)c(OC)c4)cc13)CCCC2`, for which the Potency entry is “inactive”.
Regarding `Cc1ccc2c(CN3CCN(S(=O)(=O)c4ccccc4C(F)(F)F)CC3)cc(=O)oc2c1`, the Potency entry is “inactive”.
The same measure, in the same setting: with `O=C(CCNC(=O)c1ccccc1Cl)NCc1ccco1` the entry was “inactive”.
On the same count and under the same terms, the entry for `CSc1ccc(C2c3c(oc4ccccc4c3=O)C(=O)N2CCCN2CCOCC2)cc1` (stereo unspecified) is “inactive”.
On to `Cc1ccccc1NC(=O)Cn1c(=O)n(CCc2ccccc2)c(=O)c2ccccc21`, for which the Potency entry was “inactive”.
As for `O=C(Nc1ccc(C(=O)O)c(O)c1)c1ccccc1`, the Potency was 15.1 µM (active).
For `CC(=O)Nc1cccc(-c2nc3ccccc3s2)c1C`, the Potency is 6.01 µM (active).
Regarding `COc1ccc(CNc2nc(-c3ccccc3)nn2C(=O)c2ccccc2OC)cc1`, the Potency result was “inactive”.
Still for that read-out and setting: with `CCOc1ccc(NCCC(=O)c2ccc3c(c2)OCO3)cc1` the figure was 21.3 µM (active); with `CCOc1ccc2[nH]c(C(=O)N/N=C/c3cccc(OC)c3OC)cc2c1`, 15.1 µM (active).
As for `O=C(COc1cccc(-n2cnnn2)c1)NCCC1=CCCCC1`, the Potency result was “inactive”.
As for `Cc1ccc(CCCOC(=O)C[N+]2(C)CCCC2)cc1`, the Potency result was “inactive”.
With `Cc1ccc(OCC(=O)Nc2ccc(NC(=O)c3cccs3)cc2)c(C)c1`, the Potency entry was “inactive”.
Consider `CSc1ccccc1OCc1cc(C(=O)N(C)CCc2c(C)n[nH]c2C)no1`, for which the Potency entry is “inactive”.
On the same count and under the same terms, with `COC(=O)CSc1nc2ccccc2c(=O)n1Cc1ccccc1` the entry was “inactive”; with `CCOCc1nnc(NC(=O)CSc2ccc(C)cc2)s1`, “inactive”; with `O=C(NCCS(=O)(=O)N1CCN(c2ccc(F)cc2)CC1)c1ccc2c(c1)OCO2`, “inactive”.
On the same count and under the same terms, with `O=C(NCCCO)C(=O)Nc1c2c(nn1-c1ccccc1)CSC2` the entry was “inactive”.
